This is a sample that favours compounds with a hit; in the whole collection about 8.7% have one here.
JMJD2A Tudor inh: qHTS Assay for Inhibitors of JMJD2A-Tudor Domain; 390,000 compounds, 4.4% hits; AID 504339, 2011; AlphaScreen JMJD2A-Tudor / H3K4me3 peptide binding; Potency, µM (highest dose often 114 µM), for the others: top-dose activity change, negative = inhibition, most hits filed as inhibitors; Lysine-specific demethylase 4A (Homo sapiens), O75164; note: % is set by controls: 0 for no effect and ±100 for the full control effect; nearly all actives have a fitted effect of over 50% in size
HP1b binding inh: HTS for Inhibitors of HP1-beta Chromodomain Interactions with Methylated Histone Tails. AlphaScreen HP1-beta / biotin-H3K9me3 peptide binding. AID 540317, 2011. Potency, µM (series often up to 114 µM), inactives show at the top dose activity change, negative = inhibition, hits mostly inhibitors. 390,000 compounds, 0.56% hits; note: nearly all actives have a fitted effect of over 70% in size
Target sequence (P83916 whole entry, looked up): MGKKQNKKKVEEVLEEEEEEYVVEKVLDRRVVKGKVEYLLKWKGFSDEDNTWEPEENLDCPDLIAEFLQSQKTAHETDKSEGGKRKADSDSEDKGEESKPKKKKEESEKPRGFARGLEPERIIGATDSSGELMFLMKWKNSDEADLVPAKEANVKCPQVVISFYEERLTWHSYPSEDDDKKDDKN
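HP1-beta protein (50 nM final) preincubated 30 min at room temperature with biotinylated H3(1-18)K9me3 peptide (50 nM) in PBS pH 7.4, 0.01% Tween-20, then compound added for 30 min. AlphaScreen streptavidin donor/nickel chelate acceptor beads (10 ug/mL final), 30 min dark, luminescence read.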
G9a inh: qHTS Assay for Inhibitors of Histone Lysine Methyltransferase G9a; Histone-lysine N-methyltransferase EHMT2 (Homo sapiens), Q96KQ7; G9a H3K9 monomethylation, AlphaScreen, 2 h; Potency, µM (doses to about 102 µM), for the others: at the top dose activity, negative = inhibition, actives largely listed as inhibitors; 350,000 compounds, 8.8% hits; AID 504332, 2011; note: % is set by controls: 0 for no effect and ±100 for the full control effect; nearly all actives have a fitted effect of over 75% in size
Target sequence (Q96KQ7 913-1193 limits assumed): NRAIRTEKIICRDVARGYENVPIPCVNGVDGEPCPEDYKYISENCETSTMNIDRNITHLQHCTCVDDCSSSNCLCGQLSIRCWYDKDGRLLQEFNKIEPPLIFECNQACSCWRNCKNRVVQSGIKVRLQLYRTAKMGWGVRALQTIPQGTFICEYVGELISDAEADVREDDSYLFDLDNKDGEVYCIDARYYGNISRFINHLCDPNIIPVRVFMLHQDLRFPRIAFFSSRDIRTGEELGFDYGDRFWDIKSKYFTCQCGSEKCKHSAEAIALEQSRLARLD
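Using a bead-based AlphaScreen, monomethylated H3K9 product from 2 h room-temperature reactions (G9a 20 nM, peptide 500 nM, SAM 20 uM) was detected with 0.5 ug/mL rabbit anti-H3K9me1 antibody.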
BAZ2B inh: qHTS Assay for Inhibitors of BAZ2B | 360,000 compounds, 4.4% hits | AlphaScreen BAZ2B-H3K14Ac peptide displacement | Potency, µM (titrated, usually from 114 µM), for the others: at the top dose activity change, negative = inhibition, usual class: inhibitors; note: % is set by controls: 0 for no effect and ±100 for the full control effect; nearly all actives have a fitted effect of over 60% in size
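Inhibition is scored as reduced AlphaScreen emission. The BAZ2B/b-H3(5-23)K14Ac complex (50 nM each) in PBS pH 7.4, 0.01% Tween-20 meets compound (up to 110 uM) for 30 min at RT before bead addition.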
Sfp PPTase inh: qHTS Assay for Inhibitors of Bacillus subtilis Sfp phosphopantetheinyl transferase (PPTase). 4'-phosphopantetheinyl transferase ffp (Bacillus subtilis), Q9F4F7. Biochemical Sfp PPTase activity, qHTS. Potency, µM, for the others: largest response in the series, negative = inhibition, actives largely listed as inhibitors. 310,000 compounds, 3.5% hits;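 note: the enzyme is Sfp with the accession as filed and its product quenches rhodamine fluorescence; 0% = enzyme reaction without inhibitor and -100% = no enzyme wells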
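Step 1, compound plus 15 nM Sfp-PPTase, 15 min, room temperature. Step 2, add rhodamine-CoA (5 uM) and BHQ-2-YbbR (12.5 uM). Step 3, read 525/598 nm fluorescence at 0 and 30 min.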
ALOX12 inh: Primary qHTS assay for inhibitors of human arachidonate 12S-lipoxygenase (ALOX12): Round 2; Potency, µM (top dose mostly 108 µM), for inactives: at the top dose activity change, negative = inhibition, actives largely listed as inhibitors; 580,000 compounds, 1.1% hits; Polyunsaturated fatty acid lipoxygenase ALOX12 (Homo sapiens), P18054; AID 1671190, 2021; purified 12hLO, xylenol orange hydroperoxide absorbance; note: % is set by controls: 0 for no effect and ±100 for the full control effect
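Purified human 12hLO at 150 nM in 25 mM Hepes, 0.01% Triton X-100, pH 7.0, preincubated 15 min at room temperature with compound. Reaction started with 40 uM arachidonic acid, 30 min at room temperature. Hydroperoxide measured by Fe-xylenol orange, 573/405 nm absorbance ratio.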
* hit, by the source's call; [ ] = remark or other dose. Calls come from the whole dose curve; as a rule, active = well fitted curve in the direction sought with a large enough effect; inconclusive = small, poorly fitted or top-dose-only effect, or another doubt; inactive = no such curve, though single readings can be large; an effect the other way counts as inactive or inconclusive. Potency is the fitted concentration of half-maximal effect.

What do the screens show for `O=C(c1csc(Nc2cccc3ccccc23)n1)N1CCc2ccccc2C1`?
ALOX12 inh: 26%

What do the screens show for `CC(=O)Nc1cccc(NC(=O)C(=O)NCC(c2ccco2)N2CCc3ccccc32)c1` (stereo unspecified)?
JMJD2A Tudor inh: 56µM*; HP1b binding inh: inconclusive; G9a inh: 50µM*; BAZ2B inh: 50µM*; ALOX12 inh: -1%

Results for O=C(CCC1CCCCC1)NCC1CCCO1 (stereo unspecified) ?
ALOX12 inh: 4%

How did COc1ccc(NC(=S)N2CCC(c3ccc(C)cc3)C2)cc1 (stereo unspecified) do in these assays?
JMJD2A Tudor inh: -18%; HP1b binding inh: 37%; G9a inh: 6%; BAZ2B inh: -19%; Sfp PPTase inh: 8%; ALOX12 inh: inconclusive

Results for CN(Cc1noc(C2CCCC2)n1)C(=O)Cn1ncc2ccccc2c1=O ?
ALOX12 inh: -1%

What do the screens show for `O=C(COC(=O)c1ccc(S(=O)(=O)NCc2ccco2)cc1)Nc1ccccc1OC(F)F`?
JMJD2A Tudor inh: -19%; HP1b binding inh: 4%; G9a inh: 50µM*; BAZ2B inh: 47%; Sfp PPTase inh: 32µM*; ALOX12 inh: -6%

What do the screens show for `Cc1ccccc1-c1csc(C(O)(c2ccccc2)C(F)(F)F)n1` (stereo unspecified)?
ALOX12 inh: 45µM*

What do the screens show for `COc1ccc([N+](=O)[O-])cc1NC(=S)Nc1ccccc1`?
JMJD2A Tudor inh: -22%; HP1b binding inh: 9%; G9a inh: inconclusive; BAZ2B inh: -9%; Sfp PPTase inh: inconclusive; ALOX12 inh: inconclusive

What do the screens show for `CCc1ccc(C(=O)NCc2ccc(N3CCCN(C)CC3)nc2)o1`?
ALOX12 inh: -2%

How did COCC(=O)N1CCN(Cc2nnc(C)o2)CC1 do in these assays?
ALOX12 inh: 8%

Results for COc1ccc(NC(=O)c2c(NCc3cccs3)sc3c2CCCC3)c(OC)c1 ?
JMJD2A Tudor inh: inconclusive; HP1b binding inh: -4%; G9a inh: inconclusive; BAZ2B inh: inconclusive; ALOX12 inh: -10%

How did O=C(Nc1ccc(N2CCOCC2)cc1)C1CCN(C(=O)OCc2ccccc2)CC1 do in these assays?
JMJD2A Tudor inh: -16%; HP1b binding inh: 5%; G9a inh: 40µM*; BAZ2B inh: -2%; Sfp PPTase inh: 19%; ALOX12 inh: 241%

Results for CCCOc1ccc(-c2nc(C#N)c(NCC3CCCO3)o2)cc1 (stereo unspecified) ?
JMJD2A Tudor inh: inconclusive; HP1b binding inh: -29%; G9a inh: 71µM*; BAZ2B inh: 50µM*; Sfp PPTase inh: -10%; ALOX12 inh: 10%

What do the screens show for `CSc1ccc(NC(=O)c2cccnc2)cc1C#N`?
JMJD2A Tudor inh: 0%; HP1b binding inh: 27%; G9a inh: 50µM*; BAZ2B inh: -15%; Sfp PPTase inh: 16%; ALOX12 inh: 2%

Results for CCOc1ccc(C(=O)Nc2cc(NC(=O)c3ccc(OCC)c(Cl)c3)cc(C(=O)O)c2)cc1Cl ?
JMJD2A Tudor inh: 50µM*; HP1b binding inh: inconclusive; G9a inh: inconclusive; BAZ2B inh: inconclusive; Sfp PPTase inh: 2%; ALOX12 inh: inconclusive

How did CCCCSc1nc(O)c(C2OC(=O)c3c2ccc(OC)c3OC)c(=O)n1-c1ccccc1 (stereo unspecified) do in these assays?
JMJD2A Tudor inh: -23%; HP1b binding inh: 36%; G9a inh: inconclusive; BAZ2B inh: inconclusive; Sfp PPTase inh: 79µM*; ALOX12 inh: 483%

Results for COc1cc(CNC2CCCc3ccccc32)cc(OC)c1OC (stereo unspecified) ?
JMJD2A Tudor inh: 10µM*; HP1b binding inh: inconclusive; G9a inh: inconclusive; BAZ2B inh: 71µM*; Sfp PPTase inh: 50µM*; ALOX12 inh: -15%

What do the screens show for `Cn1cc(C(=O)NCCc2noc(-c3ccncc3)n2)cn1`?
ALOX12 inh: 22%

How did O=C(Cc1c(F)cccc1Cl)NCc1cccnc1N1CCOCC1 do in these assays?
ALOX12 inh: 5%

Results for Clc1cc2cccnc2c2ncccc12 ?
JMJD2A Tudor inh: -7%; HP1b binding inh: 22%; G9a inh: inconclusive; BAZ2B inh: 3.5µM*; ALOX12 inh: inconclusive

How did CC(Sc1nnc2c(Cl)cc(C(F)(F)F)cn12)c1ccc(F)cc1 (stereo unspecified) do in these assays?
ALOX12 inh: -15%

What do the screens show for `O=C(CN1CCC(NC(=O)C2CCCCC2)CC1)Nc1ccccc1`?
JMJD2A Tudor inh: 0.89µM*; HP1b binding inh: -27%[57 µM]; ALOX12 inh: inconclusive

What do the screens show for `CCOc1cc(Br)cc(C(c2c(C(=O)O)[nH]c3ccccc23)c2c(C(=O)O)[nH]c3ccccc23)c1O`?
JMJD2A Tudor inh: -24%; HP1b binding inh: 26%; G9a inh: 20%[0.501 µM]; BAZ2B inh: -33%; Sfp PPTase inh: 33%; ALOX12 inh: 5.6µM*

How did CCOC(=O)C1=CN(c2ccc(F)cc2)C=C(C(=O)OCC)C1c1ccc2c(c1)OCO2 do in these assays?
ALOX12 inh: 8%

What do the screens show for `Cc1noc(C2CC3(CCN(C(=O)c4n[nH]c(=O)c5ccccc45)CC3)CN2C)n1` (stereo unspecified)?
ALOX12 inh: 44%

What do the screens show for `CCC(C(=O)Nc1nccs1)(C(F)(F)F)C(F)(F)F`?
JMJD2A Tudor inh: -10%; HP1b binding inh: 24%; G9a inh: inconclusive; BAZ2B inh: 56µM*; Sfp PPTase inh: 6%; ALOX12 inh: 28%

How did Cc1cccc(NS(=O)(=O)c2ccc3c(c2)[C@H]2C=CC[C@H]2[C@@H](c2ccc(F)cc2)N3)c1 do in these assays?
JMJD2A Tudor inh: inconclusive; HP1b binding inh: inconclusive; G9a inh: 13µM*; BAZ2B inh: -37%; ALOX12 inh: inconclusive

What do the screens show for `NC(=O)c1ccc(NC(=S)NCc2ccco2)cc1`?
JMJD2A Tudor inh: -18%; HP1b binding inh: 14%; G9a inh: 50µM*; BAZ2B inh: 1%; Sfp PPTase inh: -3%; ALOX12 inh: -7%

Results for Cc1cc(C2=NNC(=NCc3ccccc3)SC2)c(C)n1-c1c(C)n(C)n(-c2ccccc2)c1=O ?
JMJD2A Tudor inh: -9%; HP1b binding inh: -3%; G9a inh: -16%[59 µM]; BAZ2B inh: -32%; Sfp PPTase inh: -3%; ALOX12 inh: -25%

Source: PubChem BioAssay
